# Results from PubChem BioAssay (NCATS).
# Results filed as inconclusive are left out. Entries that show only a call come without a potency. Active and inactive are the calls of the source. Calls come from the whole dose curve; as a rule, active = well fitted curve in the direction sought with a large enough effect; inconclusive = small, poorly fitted or top-dose-only effect, or another doubt; inactive = no such curve, though single readings can be large; an effect the other way counts as inactive or inconclusive.
# Columns and labels:
# [1] = biological target: DNA repair nuclease/redox regulator APEX1 (Homo sapiens) (UniProt P27695); test: qHTS Validation Assay for Inhibitors of the Human Apurinic/apyrimidinic Endonuclease 1 (APE1) (AID 1705)
# DNA repair nuclease/redox regulator APEX1 (Homo sapiens), sequence (P27695 whole entry, looked up): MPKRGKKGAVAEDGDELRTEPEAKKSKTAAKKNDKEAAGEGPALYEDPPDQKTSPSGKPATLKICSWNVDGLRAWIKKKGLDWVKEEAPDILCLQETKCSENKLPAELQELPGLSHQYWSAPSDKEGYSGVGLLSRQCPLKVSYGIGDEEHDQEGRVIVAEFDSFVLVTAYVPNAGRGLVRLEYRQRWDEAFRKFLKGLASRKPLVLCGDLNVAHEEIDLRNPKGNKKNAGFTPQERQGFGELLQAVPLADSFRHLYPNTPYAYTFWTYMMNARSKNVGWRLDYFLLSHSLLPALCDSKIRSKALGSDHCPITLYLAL
# Method in brief: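 Endonuclease activity of human APE1 is followed as dequenching when the enzyme incises a tetrahydrofuran abasic site in a short duplex labelled 5'-TAMRA/3'-BHQ-2 (50 nM final), after 15 min enzyme–compound preincubation at room temperature.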
# [2] = Counterscreen for APE1 Inhibitors: Fluorescent Dye Displacement Validation Assay (AID 1707)
# Method in brief: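 Thiazole Orange displacement from dsDNA: 250 nM ThO with 50 nM TAMRA-labelled abasic-site (tetrahydrofuran) duplex in 50 mM Tris-HCl pH7.5, 50mM NaCl, 2 mM MgCl2, 0.01% Tween-20. Loss of endpoint fluorescence (ex 480 nm, em 540 nm) flags DNA binders.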
# [3] = biological target: Endonuclease 4 (Escherichia coli (strain K12)) (UniProt P0A6C1); test: Counterscreen for APE1 Inhibitors: qHTS Validation Assay for Inhibitors of Endonuclease IV (AID 1708)
# Method in brief: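 E. coli EndoIV at 2 nM final, preincubated 15 min at room temperature with compound, then 50 nM TAMRA/BHQ-2 THF abasic-site duplex added. Buffer: 50 mM Tris-HCl pH 7.5, 50 mM NaCl, 2 mM MgCl2, 1 mM DTT, 0.01% Tween-20. Kinetic fluorescence increase, third minus first read.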
# [4] = qHTS for differential inhibitors of proliferation of Plasmodium falciparum line 7G8 (AID 1815);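 note: parasite growth measured after three days of incubation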
# [5] = qHTS for differential inhibitors of proliferation of Plasmodium falciparum line GB4 (AID 1816); details: Potency: Plasmodium falciparum GB4 proliferation inhibition;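 note: parasite growth measured after 72 h incubation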
# [6] = qHTS for differential inhibitors of proliferation of Plasmodium falciparum line 3D7 (AID 1876)
# [7] = qHTS for differential inhibitors of proliferation of Plasmodium falciparum line D10 (AID 1877);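 note: parasites grown with compound for 72 h before DNA staining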
# [8] = qHTS for differential inhibitors of proliferation of Plasmodium falciparum line Dd2 (AID 1882); details: Potency: Plasmodium falciparum Dd2 proliferation inhibition; note: nearly all actives have a fitted effect of over 65% in size
# Method in brief: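 Dd2-infected erythrocytes (0.3% parasitemia, 2.5% hematocrit final) incubated with compound 72 h at 37 C, 5% CO2; lysed with saponin/Triton buffer containing SYBR Green I, incubated overnight in the dark, then read by fluorescence (485/535 nm). Normalized to 0.29 uM artemisinin and DMSO.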
# [9] = qHTS for differential inhibitors of proliferation of Plasmodium falciparum line W2 (AID 1883); details: Potency: Plasmodium falciparum W2 proliferation inhibition;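 note: parasites grown with compound for 72 h before lysis and staining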
# Potency is the fitted concentration of half-maximal effect.
SMILES,Potency [1],Potency [2],Potency [3],Potency [4],Potency [5],Potency [6],Potency [7],Potency [8],Potency [9]
C#CCN[C@H](C)Cc1ccccc1,inactive,inactive,inactive,inactive,inactive,inactive,inactive,inactive,inactive
Cc1c2ccncc2c(C)c2c1[nH]c1ccccc12,3.16 µM (active),inactive,2.82 µM (active),0.794 µM (active),0.398 µM (active),0.447 µM (active),2 µM (active),1.12 µM (active),0.708 µM (active)
C=CCN1CCC23c4c5ccc(O)c4O[C@H]2C(=O)CC[C@@]3(O)C1C5 (some centres not stated),inactive,inactive,inactive,inactive,inactive,inactive,inactive,inactive,–
Oc1ccc2c3c1O[C@H]1c4[nH]c5ccccc5c4C[C@@]4(O)C(C2)N(CC2CC2)CCC314 (some centres not stated),inactive,inactive,inactive,8.91 µM (active),8.91 µM (active),10 µM (active),12.6 µM (active),8.91 µM (active),6.31 µM (active)
CP(=O)(O)C1=CCNCC1,inactive,inactive,inactive,inactive,inactive,inactive,inactive,inactive,inactive
COc1ccc2[nH]cc(CCN)c2c1,inactive,inactive,inactive,inactive,inactive,inactive,inactive,inactive,inactive
CC1(C(=O)O)C2CCC(O2)C1(C)C(=O)O (configuration not stated),inactive,inactive,inactive,3.55 µM (active),3.16 µM (active),2.24 µM (active),1.58 µM (active),5.01 µM (active),1.12 µM (active)
Cc1[nH]c2ccc(O)cc2c1CCN,inactive,inactive,inactive,inactive,inactive,inactive,inactive,inactive,inactive
CO[C@H]1CC=C2CCN3CCC4=C(CC(=O)OC4)[C@]23C1,inactive,inactive,–,inactive,inactive,inactive,inactive,inactive,inactive
CCCN(CCC)[C@H]1CCc2c(F)ccc(O)c2C1,–,inactive,inactive,1 µM (active),0.501 µM (active),2 µM (active),2.24 µM (active),1.26 µM (active),0.447 µM (active)
CN(N=O)c1cc(O)ccc1O,1.41 µM (active),14.1 µM (active),inactive,inactive,–,inactive,inactive,inactive,inactive
COc1ccc2c(c1)/C(=C/c1cnc[nH]1)C(=O)N2,inactive,–,–,7.08 µM (active),8.91 µM (active),12.6 µM (active),14.1 µM (active),12.6 µM (active),7.08 µM (active)
O=S1(=O)N(CCN2CC=C(c3c[nH]c4cc(F)ccc34)CC2)c2cccc3c2N1CCC3,inactive,inactive,–,1.41 µM (active),1.41 µM (active),0.501 µM (active),1.26 µM (active),2 µM (active),1 µM (active)
NC(=O)c1cc(N2CC2)c([N+](=O)[O-])cc1[N+](=O)[O-],inactive,inactive,inactive,inactive,–,inactive,inactive,inactive,–
COc1cc(CC(C)N)c(OC)cc1I (configuration not stated),inactive,inactive,–,10 µM (active),6.31 µM (active),inactive,inactive,–,4.47 µM (active)
Cc1sc2ccccc2c1CC1=NCCN1,inactive,inactive,inactive,–,14.1 µM (active),–,–,–,8.91 µM (active)
c1ccc2c(c1)[I+]c1ccccc1-2,–,–,–,0.1 µM (active),0.0708 µM (active),0.0708 µM (active),0.141 µM (active),1 µM (active),0.1 µM (active)

SMILES,Potency [1],Potency [2],Potency [3],Potency [4],Potency [5],Potency [6],Potency [7],Potency [8],Potency [9]
Clc1ccc(N2CC3CCC(C2)N3)nn1,inactive,inactive,inactive,inactive,–,inactive,inactive,inactive,–
C[N+]1(C)C2CCC1CC(OC(=O)c1c[nH]c3ccccc13)C2 (configuration not stated),–,inactive,inactive,11.2 µM (active),12.6 µM (active),14.1 µM (active),12.6 µM (active),12.6 µM (active),7.94 µM (active)
C/C(O)=C(\C#N)C(=O)Nc1cc(Br)ccc1Br,inactive,–,–,inactive,inactive,inactive,inactive,inactive,inactive
CC(N)c1cccc(Cl)c1Cl (configuration not stated),inactive,inactive,inactive,–,11.2 µM (active),inactive,inactive,–,8.91 µM (active)
CC(C)(C)c1o[nH]c(=O)c1CC(N)C(=O)O (configuration not stated),inactive,inactive,–,inactive,inactive,inactive,inactive,inactive,–
CN1C2CCC1CC(OC(c1ccccc1)c1ccc(Cl)cc1)C2 (configuration not stated),inactive,inactive,–,2.24 µM (active),2.24 µM (active),2.24 µM (active),7.94 µM (active),8.91 µM (active),1.12 µM (active)
CCCn1c(=O)c2[nH]c(C3CCCC3)nc2n(CCCOC(=O)c2ccc(S(=O)(=O)F)cc2)c1=O,inactive,inactive,inactive,12.6 µM (active),–,–,inactive,–,11.2 µM (active)
O=P(O)(O)C(Cl)(Cl)P(=O)(O)O,inactive,inactive,–,inactive,inactive,inactive,inactive,inactive,inactive
C[N+]1(C)CCOC(O)(c2ccc(-c3ccc(C4(O)C[N+](C)(C)CCO4)cc3)cc2)C1 (configuration not stated),inactive,inactive,inactive,inactive,–,–,inactive,inactive,–
CCn1cnc2c(Nc3cccc(Cl)c3)nc(N[C@@H]3CCCC[C@@H]3N)nc21,–,inactive,inactive,3.16 µM (active),3.98 µM (active),2.82 µM (active),7.94 µM (active),11.2 µM (active),2.82 µM (active)
COc1ccc2c(c1)[C@@]13CCCC[C@H]1[C@@H](C2)NCC3,inactive,inactive,inactive,3.55 µM (active),7.08 µM (active),–,–,–,1.12 µM (active)
NCC(CP(=O)(O)O)c1ccc(Cl)cc1 (configuration not stated),inactive,inactive,–,inactive,inactive,inactive,inactive,inactive,inactive
CCCN(CCC)CCc1ccc(O)c(O)c1,inactive,inactive,inactive,12.6 µM (active),10 µM (active),–,14.1 µM (active),–,10 µM (active)
O=c1c2ccccc2[se]n1-c1ccccc1,inactive,inactive,inactive,14.1 µM (active),14.1 µM (active),–,–,–,17.8 µM (active)
O=C1CC[C@@]2(O)C3Cc4ccc(O)c5c4C2(CCN3CC2CC2)[C@H]1O5 (some centres not stated),inactive,inactive,inactive,inactive,inactive,–,–,inactive,10 µM (active)
NNC(N)=O,inactive,inactive,–,inactive,inactive,inactive,inactive,inactive,inactive
